Assay results published in PubChem BioAssay (Tox21).
Results filed as inconclusive are left out. Calls of active or inactive are those of the source. Calls come from the whole dose curve; as a rule, active = well fitted curve in the direction sought with a large enough effect in the repeat runs; inconclusive = weak or mixed curves; inactive = no such curve, though single readings can be large; an effect the other way counts as inactive or inconclusive.

Tests used:
[1] = A CellTox Green Cytotoxicity Assay to monitor cytotoxicity in HEK293 cells - 32 hour (AID 1224881); note: nearly all actives have a fitted effect of over 40% in size
In short: (§1)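 HEK293 cells premixed with CellTox Green dye were seeded at 600 cells/well and left 5 h at 37 C/5% CO2 before pin transfer of 23 nL compound in DMSO. Fluorescence from dye bound to dead-cell DNA was read during 40 h treatment.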

[2] = A CellTox Green Cytotoxicity Assay to monitor cytotoxicity in HepG2 cells - 0 hour (AID 1224882); note: nearly all actives have a fitted effect of over 35% in size
In short: (§2)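 HepG2 cells were seeded together with the CellTox Green dye at 600 cells/well, left 5 h at 37 C/5% CO2, then given compounds in DMSO. Fluorescence from dye bound to dead-cell DNA was read repeatedly over 40 h of treatment at 37 C.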

[3] = A CellTox Green Cytotoxicity Assay to monitor cytotoxicity in HepG2 cells - 32 hour (AID 1224883); note: nearly all actives have a fitted effect of over 50% in size
In short: as §2

[4] = A CellTox Green Cytotoxicity Assay to monitor cytotoxicity in HEK293 cells - 8 hour (AID 1224884); note: nearly all actives have a fitted effect of over 35% in size
In short: as §1

[5] = qHTS RealTime-Glo MT Cell Viability Assay in HepG2 cells - 16 hour (AID 1224885); note: nearly all actives have a fitted effect of over 50% in size
In short: (§3)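 Real-time, nonlytic viability: 600 HepG2 cells/well mixed with NanoLuc enzyme plus prosubstrate; 5 h settle, compound (DMSO) added by pintool; luminescence monitored over 40 h at 37 C.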

[6] = qHTS RealTime-Glo MT Cell Viability Assay in HEK293 cells - 24 hour (AID 1224886); note: top concentration of the series differs between compounds; nearly all actives have a fitted effect of over 50% in size
In short: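 Cells + reagent dispensed (600 cells/well, HEK293) → 5 h at 37 C/5% CO2 → 23 nL compound in DMSO pinned → 40 h at 37 C → luminescence read at 0, 8, 16, 24, 32, 40 h.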

[7] = qHTS RealTime-Glo MT Cell Viability Assay in HEK293 cells - 8 hour (AID 1224887); note: top concentration of the series differs between compounds; nearly all actives have a fitted effect of over 50% in size
In short: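 HEK293 cells mixed with RealTime-Glo reagents (NanoLuc plus cell-permeant prosubstrate) at 600 cells/well, preincubated 5 h at 37 C/5% CO2, then given 23 nL compound in DMSO. Nonlytic luminescence from viable cells was read at 0, 8, 16, 24, 32 and 40 h.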

[8] = A CellTox Green Cytotoxicity Assay to monitor cytotoxicity in HEK293 cells - 16 hour (AID 1224888); note: nearly all actives have a fitted effect of over 35% in size
In short: as §1

[9] = qHTS RealTime-Glo MT Cell Viability Assay in HepG2 cells - 0 hour (AID 1224889); note: nearly all actives have a fitted effect of over 50% in size
In short: as §3

[10] = A CellTox Green Cytotoxicity Assay to monitor cytotoxicity in HepG2 cells - 8 hour (AID 1224890); note: nearly all actives have a fitted effect of over 45% in size
In short: as §2

Measured: Potency

OC(Cn1cncn1)(c1ccc(F)cc1)c1ccccc1F (stereo not given)
inactive: all assays above

COP(N)(=S)Oc1ccccc1C(=O)OC(C)C (stereo not given)
inactive: all assays above

CCOC(=O)CP(=O)(OCC)OCC
inactive: all assays above

CN1CCN(C(=O)O[C@H]2c3nccnc3C(=O)N2c2ccc(Cl)cn2)CC1
inactive: all assays above

N#CC(Cl)(Cl)Cl
inactive: all assays above

NC(=O)c1cc([N+](=O)[O-])cc([N+](=O)[O-])c1
inactive: all assays above

O=[N+]([O-])c1ccc2c3c(cccc13)CC2
inactive: all assays above

CC1CN1P(=O)(N1CC1C)N1CC1C (stereo not given)
inactive: all assays above

O=C1OC(CCN2CCCCC2)OC1(c1ccccc1)c1ccccc1 (stereo not given)
inactive: all assays above

CC(C)(C)OC(=O)c1ncn2c1[C@@H]1CCCN1C(=O)c1c(Br)cccc1-2
inactive: all assays above

CCCCP(CCCC)CCCC
inactive: all assays above

O=C1CN2CCOC2(c2ccccc2Cl)c2cc(Cl)ccc2N1 (stereo not given)
inactive: all assays above

CC(=O)CCc1ccc2c(c1)OCO2
inactive: all assays above

CC1(C)COP(Oc2ccccc2)OC1
inactive: all assays above

CCOP(=S)(OCC)Oc1nc(Cl)n(C(C)C)n1
inactive: all assays above

N#CCBr
inactive: all assays above

COc1cc(OC)nc(NC(=O)NS(=O)(=O)c2ncccc2OCC(F)(F)F)n1
inactive: all assays above

CCCCOP(=O)(O)OCCCC
inactive: all assays above

CC1=NNC(=O)N(/N=C/c2cccnc2)C1
inactive: all assays above

CCOP(=S)(OCC)SCSP(=S)(OCC)OCC
inactive: all assays above

CNC(=O)Oc1cccc(C(C)C)c1
inactive: all assays above

CCCSC(=O)N(CCC)CCC
inactive: all assays above
